This is an account of results in PubChem BioAssay.

Assay [1] is described as follows: small molecules captured by biotinylated probe aFSTL3 – biochemical, small-molecule microarray, fluorescence 635/667, stem cell growth factor project, primary screen (AID 1064).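 Note: measures binding of the biotinylated anti-FSTL3 antibody to printed compounds.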 The note with it: higher = more signal.
The nature of assay [2]: binders from COS7 lysate, DM2A8 probe, primary screen, torsin A project, cell lysate, small-molecule microarray, fluorescence 635/667 (AID 1065). As to conditions: higher = more signal, COS7 lysate expressing mutant human TOR1A.
The nature of assay [3]: small molecules captured by biotinylated probe aFGF2 – biochemical, small-molecule microarray, fluorescence 635/667, stem cell growth factor project, primary screen (AID 1067).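 Note: measures binding of biotinylated aFGF2 protein to printed compounds on slides; z-score merges feature fluorescence and signal-to-noise across triplicate slides.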 As to conditions: higher = more signal.
Assay [4] is described as follows: small molecules captured by biotinylated probe aFGF10 – biochemical, small-molecule microarray, fluorescence 635/667, stem cell growth factor project, primary screen (AID 1071).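 Note: score merges 667 nm spot intensity and signal to noise from triplicate slides.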 As to conditions: higher = more signal.
Assay [5] concerns the target Neurogenic locus notch homolog protein 2 (Homo sapiens) (UniProt Q04721). The assay can be described thus: small molecules binding Notch2 protein – biochemical, small-molecule microarray, 635 nm fluorescence, stem cell growth factors, primary screen (AID 1073). The note with it: higher = more signal.
Assay [6] has as its target Pro-neuregulin-1, membrane-bound isoform (Homo sapiens) (UniProt Q02297). The assay can be described thus: small molecules binding neuregulin-1 protein – biochemical, small-molecule microarray, fluorescence 635/667, psychiatric disease protein project, primary screen (AID 1075).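 Note: score combines 667 nm spot fluorescence with signal to noise.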 The note with it: NRG1 binding, 635 nm fluorescence, higher = more signal.
For assay [7], the system named is Neuregulin-1 EGF-like domain. Briefly: small molecules binding NRG1 EGF domain – biochemical, small-molecule microarray, 635 nm fluorescence, primary screen (AID 1081).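 Note: binding of the protein to compounds printed on small-molecule microarray slides.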 The note with it: higher = more signal.
Assay [8] can be described thus: FRG1 expression reporter modulators in myotubes – cell-based, C2C12 myotubes, firefly/Renilla luciferase, luminescence, FRG1 inhibition for FSHD, primary screen (AID 1084). As to conditions: FRG1 promoter luciferase, higher = more signal, called active from +8 up or from −8 down.
Assay [9] is described as follows: small molecules captured by biotinylated probe aFST – biochemical, small-molecule microarray, fluorescence 635/667, stem cell growth factor project, primary screen (AID 1086).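 Note: score merges 667 nm fluorescence with signal-to-noise of each printed compound spot.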 As to conditions: higher = more signal.
Assay [10] in a line: binders of probe aHhip on microarray, primary screen, stem cell growth factor project, biochemical, small-molecule microarray, fluorescence 635/667 (AID 1087).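 Note: score merges spot fluorescence at 667nm with spot signal to noise ratio.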 The note with it: higher = more signal.
For assay [11], the system named is PRMT1 (protein arginine N-methyltransferase 1). Briefly: small molecules binding arginine methyltransferase PRMT1 – biochemical, small-molecule microarray, 635 nm fluorescence, primary screen (AID 1088).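 Note: binding of Prmt1 protein to compounds spotted on small-molecule microarray slides.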 As to conditions: higher = more signal.
Assay [12] in a line: growth effects on S. cerevisiae YJM789 – YJM789 clinical isolate, OD600, 24 h, basal, primary screen (AID 1089).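 Note: growth of clinical yeast isolate S. cerevisiae YJM 789 seeded 1000 cells per well; test concentration not given here.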 The note with it: higher = more signal, called active from +8 up or from −8 down.
The nature of assay [13]: S. pombe growth modifiers, basal conditions – strain 972, OD600, 24 h, no modulator, primary screen (AID 1090).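 Note: basal condition with compound alone and no growth modifier present; test concentration not given here.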 As to conditions: S. pombe 972 growth, higher = more signal, called active from +8 up or from −8 down.
Assay [14] is described as follows: budding yeast growth modifiers under rapamycin – strain BY4716, OD600, 96 h, primary screen (AID 1091). Note: test concentration not given here. As to conditions: S. cerevisiae BY4716 + rapamycin, higher = more signal, called active from +8 up or from −8 down.
The target in assay [15] is Torsin-1A-interacting protein 2 (Homo sapiens) (UniProt Q8NFQ8). Briefly: small molecules binding lysate-expressed LULL1 – cell lysate, human LULL1 lysate, 635/667 nm fluorescence, primary screen (AID 1092).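 Note: probe is lysate of COS7 cells overexpressing human LULL1; score merges per-feature 667 nm fluorescence with signal-to-noise.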 As to conditions: small-molecule microarray, hLULL1 lysate binding, 635 nm fluorescence; higher = more signal.
Assay [16] can be described thus: optical density change of DRC41 E. coli – strain DRC41, OD650, 24 h, E. coli filamentation project, primary screen (AID 1093).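 Note: MC1000 strain lacking acrAB efflux and sulA so SOS filamentation is blocked; test concentration not given here.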 As to conditions: E. coli DRC41 growth, higher = more signal, called active from +8 up or from −8 down.
Assay [17] is described as follows: probe aLefty2 binding to arrayed compounds – biochemical, biotinylated probe, 635/667 nm fluorescence, primary screen (AID 1094).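 Note: score merges spot fluorescence near 667 nm with spot signal-to-noise ratio.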 As to conditions: small-molecule microarray, higher = more signal.
For assay [18], the system named is Noggin (protein binding on small-molecule microarray). Briefly: small molecules binding Noggin protein – biochemical, 635/667 nm fluorescence, primary screen (AID 1095).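 Note: score merges 667 nm feature fluorescence with signal to noise over triplicate slides.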 As to conditions: 635 nm fluorescence, higher = more signal.
Assay [19] has as its target Neurogenic locus notch homolog protein 3 (Homo sapiens) (UniProt Q9UM47). Briefly: small molecules binding NOTCH3 protein – biochemical, 635/667 nm fluorescence, primary screen (AID 1096). The note with it: small-molecule microarray, 635 nm fluorescence, higher = more signal.
Assay [20] in a line: probe aEGFR binding to arrayed compounds – biochemical, biotinylated probe, 635/667 nm fluorescence, primary screen (AID 1097).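 Note: probe is a biotinylated anti-EGFR antibody binding compounds printed on slides; score combines fluorescence near 667 nm and signal to noise of each spot.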 As to conditions: small-molecule microarray, higher = more signal.

Calls of active or inactive are those of the source.

Sequence of Torsin-1A-interacting protein 2 (Homo sapiens) (Q8NFQ8 whole entry, looked up): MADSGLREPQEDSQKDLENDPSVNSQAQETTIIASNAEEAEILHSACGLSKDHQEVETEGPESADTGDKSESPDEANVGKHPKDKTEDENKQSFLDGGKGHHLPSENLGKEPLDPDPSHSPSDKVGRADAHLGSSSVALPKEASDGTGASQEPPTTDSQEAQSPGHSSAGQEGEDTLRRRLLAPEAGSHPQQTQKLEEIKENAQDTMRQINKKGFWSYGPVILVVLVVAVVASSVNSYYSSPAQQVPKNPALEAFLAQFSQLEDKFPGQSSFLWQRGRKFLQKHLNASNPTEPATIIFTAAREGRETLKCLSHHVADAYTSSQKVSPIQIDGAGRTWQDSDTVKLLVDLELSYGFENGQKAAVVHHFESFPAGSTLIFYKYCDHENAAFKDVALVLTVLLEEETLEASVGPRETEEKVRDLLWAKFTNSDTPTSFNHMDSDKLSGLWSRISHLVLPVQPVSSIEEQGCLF
Sequence of Pro-neuregulin-1, membrane-bound isoform (Homo sapiens) (Q02297 whole entry, looked up, the tested form may be a part, canonical isoform): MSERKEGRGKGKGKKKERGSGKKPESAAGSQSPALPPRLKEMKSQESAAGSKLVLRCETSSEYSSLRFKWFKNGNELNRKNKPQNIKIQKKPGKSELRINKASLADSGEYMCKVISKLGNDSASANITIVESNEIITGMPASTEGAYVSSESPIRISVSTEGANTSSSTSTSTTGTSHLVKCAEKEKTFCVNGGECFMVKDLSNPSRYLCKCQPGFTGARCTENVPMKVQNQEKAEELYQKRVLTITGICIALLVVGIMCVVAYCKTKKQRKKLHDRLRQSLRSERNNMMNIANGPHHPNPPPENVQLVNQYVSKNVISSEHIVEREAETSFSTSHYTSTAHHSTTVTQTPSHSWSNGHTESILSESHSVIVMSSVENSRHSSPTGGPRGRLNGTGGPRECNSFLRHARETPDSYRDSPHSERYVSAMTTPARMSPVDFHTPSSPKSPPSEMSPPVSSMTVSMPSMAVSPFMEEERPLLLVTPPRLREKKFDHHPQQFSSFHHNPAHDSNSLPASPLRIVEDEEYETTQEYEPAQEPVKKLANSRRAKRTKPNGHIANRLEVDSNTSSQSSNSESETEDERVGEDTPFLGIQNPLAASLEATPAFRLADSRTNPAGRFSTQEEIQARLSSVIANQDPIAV
Sequence of Neurogenic locus notch homolog protein 3 (Homo sapiens) (Q9UM47 whole entry, looked up): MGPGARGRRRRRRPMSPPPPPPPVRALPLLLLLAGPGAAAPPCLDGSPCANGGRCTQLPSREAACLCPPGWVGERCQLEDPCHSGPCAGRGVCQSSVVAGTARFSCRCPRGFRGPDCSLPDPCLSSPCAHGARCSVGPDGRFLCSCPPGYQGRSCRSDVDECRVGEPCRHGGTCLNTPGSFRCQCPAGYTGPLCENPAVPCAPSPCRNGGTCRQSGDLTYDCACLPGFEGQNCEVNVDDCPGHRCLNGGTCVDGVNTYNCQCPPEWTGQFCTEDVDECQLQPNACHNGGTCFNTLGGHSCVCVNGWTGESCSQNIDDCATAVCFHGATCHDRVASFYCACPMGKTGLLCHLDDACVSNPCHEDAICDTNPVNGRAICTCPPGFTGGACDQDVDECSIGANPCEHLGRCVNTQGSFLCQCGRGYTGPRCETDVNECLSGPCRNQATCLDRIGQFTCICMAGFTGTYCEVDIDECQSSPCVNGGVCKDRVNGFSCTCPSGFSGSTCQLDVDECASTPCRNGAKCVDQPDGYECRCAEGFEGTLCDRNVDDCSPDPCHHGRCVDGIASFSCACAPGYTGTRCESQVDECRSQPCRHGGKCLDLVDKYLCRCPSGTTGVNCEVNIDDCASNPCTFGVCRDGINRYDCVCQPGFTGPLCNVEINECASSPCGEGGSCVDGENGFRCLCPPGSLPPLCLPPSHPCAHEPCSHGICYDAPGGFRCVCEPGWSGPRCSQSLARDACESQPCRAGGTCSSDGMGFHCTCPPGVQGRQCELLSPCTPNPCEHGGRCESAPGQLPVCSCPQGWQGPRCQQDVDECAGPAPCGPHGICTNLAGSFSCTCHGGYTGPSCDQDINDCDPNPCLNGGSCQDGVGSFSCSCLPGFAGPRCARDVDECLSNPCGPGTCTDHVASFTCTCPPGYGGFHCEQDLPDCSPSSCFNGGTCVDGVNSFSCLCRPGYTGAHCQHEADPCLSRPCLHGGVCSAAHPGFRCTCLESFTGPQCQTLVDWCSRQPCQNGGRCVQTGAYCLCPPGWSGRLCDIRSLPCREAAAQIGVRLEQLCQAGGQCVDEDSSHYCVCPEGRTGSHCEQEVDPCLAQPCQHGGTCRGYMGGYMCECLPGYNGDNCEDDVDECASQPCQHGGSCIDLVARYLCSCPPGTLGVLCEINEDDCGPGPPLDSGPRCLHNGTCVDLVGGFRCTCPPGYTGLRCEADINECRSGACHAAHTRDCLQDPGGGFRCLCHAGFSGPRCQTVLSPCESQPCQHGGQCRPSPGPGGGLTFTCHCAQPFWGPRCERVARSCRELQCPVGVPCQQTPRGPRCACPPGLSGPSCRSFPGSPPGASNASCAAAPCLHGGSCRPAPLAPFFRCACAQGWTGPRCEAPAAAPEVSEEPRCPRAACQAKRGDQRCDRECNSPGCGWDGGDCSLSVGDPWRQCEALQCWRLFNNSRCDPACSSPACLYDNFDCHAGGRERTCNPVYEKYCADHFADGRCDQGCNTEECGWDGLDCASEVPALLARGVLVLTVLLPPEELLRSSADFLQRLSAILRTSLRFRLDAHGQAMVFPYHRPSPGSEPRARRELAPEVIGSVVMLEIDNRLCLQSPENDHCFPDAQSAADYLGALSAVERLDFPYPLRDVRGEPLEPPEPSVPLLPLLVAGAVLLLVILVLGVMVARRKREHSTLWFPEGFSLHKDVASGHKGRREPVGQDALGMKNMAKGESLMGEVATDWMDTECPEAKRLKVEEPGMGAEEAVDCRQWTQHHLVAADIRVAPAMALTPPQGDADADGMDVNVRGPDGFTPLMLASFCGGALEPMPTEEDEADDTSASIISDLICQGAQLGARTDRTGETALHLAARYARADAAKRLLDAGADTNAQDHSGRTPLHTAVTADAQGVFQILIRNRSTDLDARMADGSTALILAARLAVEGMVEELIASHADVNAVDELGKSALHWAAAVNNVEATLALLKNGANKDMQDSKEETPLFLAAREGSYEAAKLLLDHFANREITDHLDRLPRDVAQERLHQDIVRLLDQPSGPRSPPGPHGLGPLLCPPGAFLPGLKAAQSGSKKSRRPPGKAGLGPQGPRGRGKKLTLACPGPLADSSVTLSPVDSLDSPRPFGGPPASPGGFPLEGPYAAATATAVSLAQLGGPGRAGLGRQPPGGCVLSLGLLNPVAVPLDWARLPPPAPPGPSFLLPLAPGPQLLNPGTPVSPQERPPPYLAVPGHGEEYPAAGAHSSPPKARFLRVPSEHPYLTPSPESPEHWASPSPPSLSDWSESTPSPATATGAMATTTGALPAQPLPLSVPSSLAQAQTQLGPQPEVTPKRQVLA

As to `CC[C@@H]1C=C(C(=O)O)[C@H](c2ccc(OC)cc2)N1S(=O)(=O)c1ccc(C)cc1`, the composite z-score in assay [1] is 0.0675; in assay [2], -0.194; in assay [3], -0.128; in assay [4], -0.0542; in assay [5], 0.0174; in [6], 0.993. In addition, the composite z-score in assay [7] was 1.28; in assay [9] it was 0.233; in assay [10], -0.0994; in assay [11], -0.222; in assay [15], 2.15; in [17], -0.0491. In addition, the composite z-score in [18] is -0.199; in assay [19] it was 0.624; in assay [20], -0.0828. In addition, the z-score in [8] was 0.267 (inactive); in [12], -0.639 (inactive); in [13] it was 0.211 (inactive); in assay [14], -0.113 (inactive); in [16], -1.04 (inactive).
As to `COC(=O)C(CC#Cc1ccc2c(c1)[C@]1(C(=O)N2)[C@H](c2ccc(OCCO)cc2)N2[C@H](c3ccccc3)[C@H](c3ccccc3)OC(=O)[C@H]2[C@@H]1C(=O)N1CCCCCCC1)C(=O)OC`, the composite z-score came out at 3.41 in assay [1]; 1.91 in assay [2]; 0.826 in assay [3]; 1.21 in assay [4]; 1.14 in assay [5]; 1.93 in assay [6]. Moreover, the composite z-score in assay [7] came out at 1.27; in assay [9], 3.21; in [10] it was 1.45; in assay [11] it was 1.54; in [15] it was 3.95; in assay [17] it was 1.54. Moreover, the composite z-score in [18] worked out at 1.84; in assay [19], 1.03; in assay [20], 1.17. The z-score in assay [8] was -0.378 (inactive); in assay [12], 1.37 (inactive); in assay [13] it was 0.736 (inactive); in assay [14], 2.56 (inactive); in assay [16], -0.611 (inactive).
As to `COCCOC(=O)N1C(=O)[C@@]2(c3ccccc31)[C@H](c1ccc(O)cc1)N1[C@H](c3ccccc3)[C@H](c3ccccc3)OC(=O)[C@H]1[C@@H]2C(=O)N1CCCCCCC1`, the composite z-score was found to be 3.84 in assay [1]; 1.88 in assay [2]; 0.949 in [3]; 0.802 in assay [4]; 1.07 in assay [5]; 2.5 in assay [6]. For the same molecule, the composite z-score in assay [7] is 1.29; in [9] it was 3.5; in assay [10], 3.27; in assay [11], 1.55; in [15], 3.9; in assay [17], 1.76. Also, the composite z-score in [18] was 1.98; in assay [19] it was 1.02; in [20], 1.26. The z-score in [8] is -3.25 (inactive); in assay [12] it was -0.322 (inactive); in assay [13] it was 0.621 (inactive); in [14], 0.929 (inactive); in assay [16] it was 0.178 (inactive).
`CN(C)CCCC[C@@H]1NC(=O)[C@H]2C[C@@H](C(=O)O)[C@@H](c3ccc(O)cc3)N2C1=O`: the composite z-score in assay [1] is 3.22; in [2] it was 2.34; in assay [3], 0.653; in assay [4] it was 1.04; in assay [5], 1.64; in assay [6] it was 2.84. The composite z-score in [7] amounted to 1.38; in assay [9], 3.29; in [10] it was 1.38; in assay [11], 1.54; in [15], 4.23; in assay [17] it was 1.55. The composite z-score came to 2.16 in assay [18], 1.02 in assay [19] and 1.33 in [20]. The z-score in [8] was 2.42 (inactive); in assay [12], -0.116 (inactive); in assay [13], -1.99 (inactive); in assay [14], 0.193 (inactive); in [16], 2.11 (inactive).
For the molecule `C=CCNC(=O)[C@H]1[C@@H]2C(=O)O[C@@H](c3ccccc3)[C@@H](c3ccccc3)N2[C@@H](c2ccc(OCCO)cc2)[C@]12C(=O)Nc1ccc(C#CC3(O)CCCCCC3)cc12`, the composite z-score in assay [1] was 0.604; in assay [2] it was 0.648; in [3] it was -0.0065; in assay [4], 1.1; in [5], 1.54; in assay [6], 1.43. In addition, the composite z-score in assay [7] was found to be 1.1; in assay [9], 0.229; in assay [10], 0.306; in assay [11], 1.53; in [15] it was 2.11; in [17], 0.323. Moreover, the values for the composite z-score in assay [18], in [19] and in assay [20] were 1.4, 1.08 and 0.0432, respectively. Further, the z-score in assay [8] is -0.486 (inactive); in assay [12], 2.3 (inactive); in assay [13] it was 1.42 (inactive); in assay [14], 5.09 (inactive); in [16] it was 1.61 (inactive).
